Test results reported in PubChem BioAssay (NCATS).
Several values for one entry are separate records, joined by “and”; a condition that tells them apart may be missing. Identical values can stand only once. Records with an inconclusive call do not appear. Where a call stands in place of a potency, no number is given. Activity calls are given as the source filed them. Calls follow the shape of the dose curve; as a rule, active = well fitted curve in the direction sought with a large enough effect; inconclusive = small, poorly fitted or top-dose-only effect, or another doubt; inactive = no such curve, though single readings can be large; an effect the other way counts as inactive or inconclusive.

Key:
[1] = qHTS of pediatric cancer cell lines to identify multiple opportunities for drug repurposing: Primary screen for TC32 cells (AID 1347089); also: nearly all actives have a fitted effect of over 60% in size; also: potency is read from the fitted curve at half-maximal effect
How it was run: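 In the primary qHTS, MIPE compounds were tested at 11 concentrations (0.78 nM to 46 µM) and NPC compounds at 8 (0.59 nM to 46 µM) on TC32 cells for 48 h. CellTiter-Glo luminescence gave viability.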

[2] = qHTS of pediatric cancer cell lines to identify multiple opportunities for drug repurposing: Primary screen for DAOY cells (AID 1347090); also: nearly all actives have a fitted effect of over 55% in size; also: potency is read from the fitted curve at half-maximal effect
How it was run: (§1)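 Eight- or eleven-point concentration series, 48 h treatment at 37 degrees C in growth media; readout CellTiter-Glo luminescence. Potency and efficacy were taken from the concentration-response curves.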

[3] = qHTS of pediatric cancer cell lines to identify multiple opportunities for drug repurposing: Primary screen for SJ-GBM2 cells (AID 1347091); also: potency is read from the fitted curve at half-maximal effect
How it was run: as §1

[4] = qHTS of pediatric cancer cell lines to identify multiple opportunities for drug repurposing: Primary screen for A673 cells (AID 1347092); also: nearly all actives have a fitted effect of over 45% in size; also: potency is read from the fitted curve at half-maximal effect
How it was run: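 48 h compound exposure, A673, 500-1,000 cells/well, 37 degrees C/5% CO2. MIPE: 11-point, 0.78 nM-46 µM; NPC: 8-point, 0.59 nM-46 µM (final). Readout CellTiter-Glo luminescence after 15 min RT.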

[5] = qHTS of pediatric cancer cell lines to identify multiple opportunities for drug repurposing: Primary screen for SK-N-MC cells (AID 1347093); also: potency is read from the fitted curve at half-maximal effect
How it was run: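 Metabolically active cells were quantified by ATP-dependent luminescence (CellTiter-Glo, 15 min at room temperature) following 48 h treatment. Cells had been plated at 500-1,000 per well and settled for 5 h beforehand.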

[6] = qHTS of pediatric cancer cell lines to identify multiple opportunities for drug repurposing: Primary screen for BT-37 cells (AID 1347094); also: potency is read from the fitted curve at half-maximal effect
How it was run: (§2)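 Cells plated at 500-1,000/well in growth medium, compounds added after 5 h. MIPE tested at 11 points (from 0.78 nM), NPC at 8 points (from 0.59 nM). CellTiter-Glo luminescence after 48 h; concentration-response curves from primary screen.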

[7] = qHTS of pediatric cancer cell lines to identify multiple opportunities for drug repurposing: Primary screen for NB-EBc1 cells (AID 1347095); also: potency is read from the fitted curve at half-maximal effect
How it was run: as §2

[8] = qHTS of pediatric cancer cell lines to identify multiple opportunities for drug repurposing: Primary screen for U-2 OS cells (AID 1347096); also: nearly all actives have a fitted effect of over 50% in size; also: potency is read from the fitted curve at half-maximal effect
How it was run: (§3)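 Cells (500-1,000/well) in growth media were settled 5 h at 37 degrees C, then given compounds for 48 h. Viability was read as CellTiter-Glo luminescence. Primary runs used MIPE at 11 points (0.78 nM-46 µM) and NPC at 8 points (0.59 nM-46 µM); follow-ups used 11 points.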

[9] = qHTS of pediatric cancer cell lines to identify multiple opportunities for drug repurposing: Primary screen for SK-N-SH cells (AID 1347098); also: nearly all actives have a fitted effect of over 65% in size; also: potency is read from the fitted curve at half-maximal effect
How it was run: (§4)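 Cells (500-1,000/well) rested 5 h, then received compounds for 48 h; metabolically active cells were measured by CellTiter-Glo luminescence. Final concentrations spanned up to 46 µM (MIPE, 11-point) or 0.59 nM-46 µM (NPC, 8-point) in primary screens, 11-point in follow-ups.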

[10] = qHTS of pediatric cancer cell lines to identify multiple opportunities for drug repurposing: Primary screen for NB1643 cells (AID 1347099); also: nearly all actives have a fitted effect of over 50% in size; also: potency is read from the fitted curve at half-maximal effect
How it was run: as §2

[11] = qHTS of pediatric cancer cell lines to identify multiple opportunities for drug repurposing: Primary screen for LAN-5 cells (AID 1347100); also: potency is read from the fitted curve at half-maximal effect
How it was run: as §3

[12] = qHTS of pediatric cancer cell lines to identify multiple opportunities for drug repurposing: Primary screen for OHS-50 cells (AID 1347103); also: nearly all actives have a fitted effect of over 40% in size; also: potency is read from the fitted curve at half-maximal effect
How it was run: as §4

[13] = qHTS of pediatric cancer cell lines to identify multiple opportunities for drug repurposing: Primary screen for RD cells (AID 1347104); also: nearly all actives have a fitted effect of over 55% in size; also: potency is read from the fitted curve at half-maximal effect
How it was run: as §2

[14] = qHTS of pediatric cancer cell lines to identify multiple opportunities for drug repurposing: Primary screen for MG 63 (6-TG R) cells (AID 1347105); also: nearly all actives have a fitted effect of over 50% in size; also: potency is read from the fitted curve at half-maximal effect
How it was run: as §2

[15] = qHTS of pediatric cancer cell lines to identify multiple opportunities for drug repurposing: Primary screen for control Hh wild type fibroblast cells (AID 1347106);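 also: series mostly up to about 46 µM; a drop in luminescence marks cytotoxicity and a rise apparent proliferation; nearly all actives have a fitted effect of over 55% in size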
How it was run: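 Viability after 48 h compound treatment at 37C, 500-1,000 cells/well, read as ATP luminescence with CellTiter-Glo. Primary screens used 11-point (MIPE, 0.78 nM-46 µM) or 8-point (NPC, 0.59 nM-46 µM) final concentrations; follow-up screens used 11-point dilutions.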

[16] = qHTS of pediatric cancer cell lines to identify multiple opportunities for drug repurposing: Primary screen for Rh30 cells (AID 1347107); also: nearly all actives have a fitted effect of over 75% in size; also: potency is read from the fitted curve at half-maximal effect
How it was run: as §3

[17] = qHTS of pediatric cancer cell lines to identify multiple opportunities for drug repurposing: Primary screen for Saos-2 cells (AID 1347097); also: nearly all actives have a fitted effect of over 40% in size; also: potency is read from the fitted curve at half-maximal effect
How it was run: as §2

[18] = qHTS of pediatric cancer cell lines to identify multiple opportunities for drug repurposing: Primary screen for BT-12 cells (AID 1347101); also: nearly all actives have a fitted effect of over 25% in size; also: potency is read from the fitted curve at half-maximal effect
How it was run: as §4

[19] = qHTS of pediatric cancer cell lines to identify multiple opportunities for drug repurposing: Primary screen for Rh18 cells (AID 1347102); also: nearly all actives have a fitted effect of over 65% in size; also: potency is read from the fitted curve at half-maximal effect
How it was run: as §3

Structure (SMILES)	Potency [1]	Potency [2]	Potency [3]	Potency [4]	Potency [5]	Potency [6]	Potency [7]	Potency [8]	Potency [9]	Potency [10]	Potency [11]	Potency [12]	Potency [13]	Potency [14]	Potency [15]	Potency [16]	Potency [17]	Potency [18]	Potency [19]
O=C1C[C@@H](c2ccc(O)cc2)Oc2cc(O)cc(O)c21	inactive	inactive	inactive	inactive	inactive	inactive	inactive	inactive	inactive	inactive	inactive	inactive	inactive	inactive	inactive	inactive	–	–	–
COc1ccc(-c2nc(N3CCOCC3)c3sc(CN(C)c4ncc(C(=O)NO)cn4)cc3n2)cn1	0.0415 µM (active)	0.0118 µM (active)	6.6 nM (active)	0.0935 µM (active)	0.001 µM (active)	6.9 nM (active)	0.001 µM (active)	–	34.1 nM (active)	0.001 µM (active)	0.001 µM (active)	0.0011 µM (active)	0.0166 µM (active)	0.0296 µM (active)	inactive	0.209 µM (active)	0.0066 µM (active)	0.0086 µM (active)	0.001 µM (active)
C[C@@H](O)[C@H]1C(=O)N2C(C(=O)O)=C(S[C@@H]3CN[C@H](C(=O)N(C)C)C3)[C@H](C)[C@H]12	inactive	inactive	inactive	inactive	inactive	inactive	inactive	inactive	inactive	–	inactive	inactive	inactive	inactive	inactive	inactive	inactive	inactive	inactive
NC1=N[C@@]2(c3cc(NC(=O)c4ccc(F)cn4)ccc3F)COC[C@@H]2CS1	inactive	4.69 µM (active)	296 nM (active)	0.0074 µM (active)	0.833 µM (active)	122 nM (active)	1.87 µM (active)	inactive	–	–	0.132 µM (active)	0.137 µM (active)	–	23.5 µM (active)	inactive	–	0.372 µM (active)	0.153 µM (active)	inactive
C[C@H](NC(=O)c1sccc1OCc1ccc(Cl)cc1)c1ccccc1	inactive	18.7 µM (active)	inactive	23.5 µM (active)	13.2 µM (active)	27300 nM (active)	–	inactive	inactive	–	inactive	12.2 µM (active)	29.6 µM (active)	–	inactive	–	–	19.3 µM (active)	inactive
O=C(O)c1cc(O)c2c(c1)C(=O)c1cccc(O)c1C2=O	inactive	inactive	inactive	inactive	19.1 µM (active)	inactive	38.2 µM (active)	inactive	inactive	–	inactive	inactive	inactive	–	inactive	–	–	inactive	inactive
COc1cc2ncnc(-n3nc(-c4ccccn4)nc3N)c2cc1OC	inactive	18.7 µM (active)	14800 nM (active)	3.72 µM (active)	4.69 µM (active)	–	14.8 µM (active)	inactive	–	4.69 µM (active)	–	2.17 µM (active)	–	inactive	–	–	4.69 µM (active)	–	–
N[C@@]1(C(=O)O)CS(=O)(=O)[C@H]2[C@H](C(=O)O)[C@H]21	inactive	inactive	inactive	1.87 µM (active)	18.7 µM (active)	–	inactive	inactive	inactive	–	–	–	–	inactive	inactive	inactive	inactive	–	inactive
Clc1ccc(-c2nc3sccn3c2C=NOCc2ccc(Cl)c(Cl)c2)cc1	inactive	inactive	inactive	–	–	inactive	–	inactive	–	–	inactive	inactive	inactive	–	inactive	inactive	–	inactive	inactive
CC1(C)CCC(CN2CCN(c3ccc(C(=O)NS(=O)(=O)c4ccc(NCC5CCOCC5)c([N+](=O)[O-])c4)c(Oc4cnc5[nH]ccc5c4)c3)CC2)=C(c2ccc(Cl)cc2)C1	inactive	14.8 µM (active)	2960 nM (active)	–	0.0074 µM (active)	27300 nM (active)	1.87 µM (active)	18.7 µM (active)	–	0.0418 µM (active)	1.05 µM (active)	15.3 µM (active)	18.7 µM (active)	11.8 µM (active)	inactive	–	14.8 µM (active)	30.6 µM (active)	10.5 µM (active)
CC(C)C(C)C=CC(C)C1CCC2C3=CC=C4CC(O)CCC4(C)C3CCC21C (stereo not given)	inactive	inactive	inactive	inactive	–	inactive	inactive	inactive	–	inactive	inactive	inactive	inactive	inactive	inactive	inactive	inactive	inactive	inactive
O=C(O)C(O)Cc1ccc(O)c(O)c1 (stereo not given)	inactive	inactive	inactive	–	–	inactive	–	inactive	inactive	–	–	inactive	inactive	inactive	inactive	–	–	inactive	–
CNC(=O)c1ccc2cc(C3(O)CCn4cncc43)ccc2c1 (stereo not given)	inactive	inactive	inactive	–	–	inactive	inactive	–	inactive	inactive	inactive	inactive	inactive	inactive	inactive	–	–	inactive	inactive
COc1cc2ncnc(Nc3ccc(F)c(Cl)c3)c2cc1OCCCN1CCOCC1	38 µM (active)	4.29 µM (active)	1.71 µM (active) and 8.41 µM (active)	1.71 µM (active) and 21.1 µM (active)	–	15.7 µM (active) and 19.5 µM (active)	–	42.9 µM (active)	17.5 µM (active) and 27.3 µM (active)	34 µM (active)	6.05 µM (active)	8.85 µM (active) and 17.4 µM (active)	6.79 µM (active) and 23.7 µM (active)	27 µM (active)	–	–	13.6 µM (active)	39.5 µM (active)	34 µM (active)
